The whole screen tested about 650,000 compounds, of which about 5,900 (0.91%) were called active. This excerpt belongs to a sample that is enriched for actives. Values without a mark were called inactive. Cut-off read from the data, not from the text of the source: active = inhibition above about 50%; inactive = the rest.
Biological target: Microphthalmia-associated transcription factor (Homo sapiens) (UniProt O75030)
Test: MITF inhibitors, primary screen, biochemical, AlphaScreen, human (AID 1259374);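 note: 0% = vehicle wells with protein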
Conditions: AlphaScreen MITF homodimerization, bead proximity signal; at 2.6 µM; active compounds read high

Sequence of Microphthalmia-associated transcription factor (Homo sapiens) (O75030 whole entry, looked up): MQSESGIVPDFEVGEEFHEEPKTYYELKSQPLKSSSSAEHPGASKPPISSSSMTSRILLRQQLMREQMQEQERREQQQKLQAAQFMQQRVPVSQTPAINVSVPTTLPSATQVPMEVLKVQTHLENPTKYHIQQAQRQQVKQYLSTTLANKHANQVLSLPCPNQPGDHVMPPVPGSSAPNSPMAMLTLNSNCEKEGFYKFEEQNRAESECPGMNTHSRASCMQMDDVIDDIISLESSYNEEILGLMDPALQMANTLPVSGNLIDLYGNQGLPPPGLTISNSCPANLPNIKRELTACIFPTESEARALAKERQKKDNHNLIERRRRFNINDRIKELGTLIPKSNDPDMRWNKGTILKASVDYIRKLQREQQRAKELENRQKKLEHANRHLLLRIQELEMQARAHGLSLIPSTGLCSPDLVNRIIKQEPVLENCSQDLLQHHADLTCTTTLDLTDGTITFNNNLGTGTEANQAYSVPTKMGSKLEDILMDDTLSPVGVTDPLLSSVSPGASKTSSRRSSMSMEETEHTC

Point of comparison: `CSc1ccccc1C(=O)NCc1c(C)ncc2c1CCN(C(=O)c1cc(C)oc1C)C2`, inhibition 12.3%. Against it:
- CC1CCC(C(C)C)C(OC(=O)COC(=O)c2cnccn2)C1 (stereo unspecified) — lower, 2.66%
- CCN(CC)CC(=O)Nc1nn(-c2ccccc2)nc1C(N)=O — lower, -0.44%
- CCOC(=O)COc1cccc2c1CCN(Cc1ccccc1)C2=O — lower, -3.19%
- Cc1cc(C)c(NC(=O)CNC(C)(C)C)c(C)c1 — lower, -3.53%
- CCOC(=O)C1CCN(c2nc(-c3cccc(C)c3)nc3ccccc23)CC1 — lower, 0.58%
- Cc1[nH]c(=O)[nH]c(=O)c1S(=O)(=O)N1CCOc2ccccc21 — lower, 5.78%
- CCc1ccc(NC(=O)C(=O)NCCCN2CCOCC2)cc1 — higher, 12.7%
- CC(C)C(=O)Nc1ccc(CN2CCOCC2)cc1 — lower, 1.55%
- O=C(Cn1c(=O)n(Cc2ccc3c(c2)OCO3)c(=O)c2ncccc21)N1CCc2ccccc21 — lower, 3.95%
- COc1cc(C=O)ccc1OCC(=O)c1ccc(C)c(C)c1 — lower, 11.1%
- CCOC(=O)N/N=C/c1ccc(OS(=O)(=O)c2ccc(C)cc2)c(OC)c1 — lower, 2.78%
- O=C(CCN1C(=O)C2CCCCC2C1=O)N1CCc2c(nc(N3CCCC3)[nH]c2=O)C1 (stereo unspecified) — lower, -0.41%
- CC(C)[C@@H](CO)Nc1ccc2ncc(-c3ccccc3F)n2n1 — lower, -14.3%
- CC(=O)c1ccc(OCC(=O)N2CCOCC2)cc1 — lower, -0.62%
- CS(=O)(=O)N1CCC(c2nc3c(nnn3Cc3cccc(Cl)c3)c(=O)[nH]2)CC1 — lower, 9.95%
- Clc1cccc(CN2CCN(c3ccccn3)CC2)c1 — higher, 50.1%
- CCS(=O)(=O)N1CCN(c2cccc(Cl)c2)CC1 — lower, -3.13%
- CCCS(=O)(=O)N1CCN=C1SCc1cccc(Cl)c1 — higher, 18.8%
- CCCS(=O)(=O)N1CCC(O)(c2cccnc2)CC1 — higher, 13.4%
- O=S(=O)(c1ccc(Br)c2ccccc12)N1CCN(Cc2ccccc2)CC1 — lower, 7.47%
- CC(CC(=O)N(CC(N)=O)C(C)C)c1ccccc1 (stereo unspecified) — lower, -5.95%
- CCOC(=O)c1cccc(NC(=O)COc2ccccc2Br)c1 — lower, 8.75%
- COc1cc(/C=C(/C#N)C(N)=S)c(Br)cc1O — higher, 24.1%
- COc1ccc(C(=O)N2CCCCO2)cc1OC1CCN(C(C)=O)CC1 — lower, 2.51%
- Cc1ccc(SCC(=O)NCc2nc(-c3ccc(C)cc3)no2)cc1 — lower, -3.11%
- CC(C)CCN1CCNC(=O)C1CC(=O)N1CCCO1 (stereo unspecified) — lower, 1.48%
- O=[N+]([O-])c1c(Cl)cc(Cl)c2nsnc12 — lower, 1.42%
- C=CCn1c(C)c(/C=c2/sc3n(c2=O)C(c2ccc(OC)c(Br)c2)C(C(=O)OCC)=C(C)N=3)c2ccccc21 (stereo unspecified) — lower, -0.97%
- CN1CCN(c2nccnc2-c2cccc(C(=O)NCCO)c2)CC1 — lower, 4.98%
- COc1ccccc1N1CCN(C2CCN(Cc3ccccc3[N+](=O)[O-])CC2)CC1 — lower, -2.11%
- O=S(=O)(c1ccc(F)cc1)N1CCN(CCCc2ccccc2)CC1 — higher, 43.8%
- CCOc1ccccc1CN1CCN(Cc2cccnc2)CC1CCO (stereo unspecified) — lower, 8.25%
- O=C(Cc1ccccc1[N+](=O)[O-])NNC(=O)Nc1ccccc1C(F)(F)F — higher, 13.8%
- O=S(=O)(c1ccc(F)cc1)N1CCN(Cc2ccccc2F)CC1 — lower, 3%
- CCC(C)C(=O)NCc1nnc2n1CCN(Cc1cccnc1)CC2 (stereo unspecified) — lower, 0.14%
- O=C(CC(Nc1ccc2ccccc2c1)c1cccnc1)c1ccccc1 (stereo unspecified) — lower, 1.3%
- CC(=O)Nc1ccc(Oc2cc(NC(=O)c3cccc(F)c3)cc([N+](=O)[O-])c2)cc1 — lower, 9%
- O=C1c2ccccc2C(=O)c2c1cccc2S(=O)(=O)N1CCCC1 — lower, 10.2%
- O=C(Nc1ccc2nsnc2c1NC(=O)c1ccc2nsnc2c1)c1ccc2nsnc2c1 — lower, 1.05%
- N#CCSc1nc2[nH]ncc2c(=O)n1-c1cccc(C(F)(F)F)c1 — lower, 1.44%
- CC(C)[C@@H](C(=O)OCC(=O)Nc1cccnc1Cl)N1C(=O)c2ccccc2C1=O — lower, -1.46%
- C/C(=N\NC(=O)C(O)(c1ccccc1)c1ccccc1)c1ccccc1O — lower, -4.23%
- COc1ccccc1N=Cc1cccc(O)c1O — lower, -5.98%
- NC(=O)c1ccc(N=Cc2cccc(O)c2O)cc1 — higher, 25.2%
- C/C(=N\Nc1nc(C(C)(C)C)cs1)c1ccccc1O — lower, 6.2%
- COc1ccc(/C=C/C(=O)NCc2ccccc2OC)cc1 — lower, -9.24%
- CCc1ccc(N=c2oc3c(C)ncc(CO)c3cc2C(N)=S)cc1 — lower, 3.64%
- COc1ccc(S(=O)(=O)/N=C2/C=C(Nc3ccc(O)cc3)C(=O)c3ccccc32)cc1 — higher, 20%
- COC(=O)c1ccccc1NC1=C/C(=N/S(=O)(=O)c2ccccc2)c2ccccc2C1=O — higher, 23.4%
- COC(=O)c1c(OC2CCCC2)cc(=O)n2c1CCN(Cc1cccnc1)CC2 — lower, 2.84%
- CCOc1cc(CN2CCN(C(=O)c3ccccc3F)CC2)ccc1OC — higher, 34.4%
- COc1cc(CN2CCN(c3ccccn3)CC2)cc(OC)c1O — higher, 19.3%
- COc1ccc(C(=O)N2CCN(Cc3cccc(OC)c3)CC2)cc1 — higher, 45.7%
- CCOc1cc(CN2CCC(n3nccc3NC(=O)C(C)(C)C)CC2)ccc1OC — lower, -3.52%
- Cc1cc2nc(N3CCCN(Cc4cccnc4)CC3)nc(C)c2cc1C — lower, 6.51%
- CCOc1ccc(CN2CCN(Cc3ccc(OC)c(OCC)c3)CC2)cc1 — lower, 9.84%
- CCOc1ccccc1N1CCN(S(=O)(=O)c2ccc([N+](=O)[O-])cc2)CC1 — lower, 6.79%
- c1ccc2c(-c3nc(Nc4ccc(N5CCOCC5)cc4)c4ncn(C5CCCCC5)c4n3)csc2c1 — lower, 1.65%
- COc1cccc(OC)c1C(=O)NNC(=O)c1cccc(C)c1O — lower, -15.2%
- Cn1cnnc1SCC(=O)N1CCN(c2ccccc2)CC1 — lower, 1.28%
- CCOC(=O)c1sc(NC(=O)c2ccc(S(=O)(=O)N3CCc4ccccc43)cc2)nc1-c1ccccc1 — higher, 15.2%
- CCOC(=O)c1c(NC(=O)C(C)Sc2nnc(CNC(=O)c3ccc(C)c([N+](=O)[O-])c3)n2CCc2ccccc2)sc2c1CCC2 (stereo unspecified) — lower, -9.22%
- O=C(COc1ccc(Cl)cc1Cl)Nc1ccc(Br)cn1 — lower, 9.36%
- Cc1cc(-n2c(C)nc3ccccc3c2=O)ccc1NS(=O)(=O)c1ccccc1 — lower, -5.82%
- O=C(O)CNC(=O)/C(=C/c1ccc2c(c1)OCO2)NC(=O)c1cccc(Br)c1 — lower, -6.12%
- COc1ccccc1NC(=O)N1CCC(CO)(Cc2ccccc2Cl)CC1 — lower, -1.19%
- COc1cc(OC)c(OC)cc1CN1CCN(C(=O)c2ccccc2F)CC1 — higher, 17.8%
- CCOC(=O)C1CCN(Cc2ccccc2F)CC1 — higher, 26.1%
- COc1cc(CN2CCC(O)CC2)ccc1OCc1ccccc1 — lower, -15%
- c1ccc(CCc2nnc3n2CCN(Cc2cccnc2)CC3)cc1 — lower, 4.85%
- COc1c(S(=O)(=O)N2CCN(Cc3ccccc3)CC2)ccc(Cl)c1Cl — lower, -5.29%
- COc1ccc(/C=N/N2CCN(C)CC2)cc1OCc1ccccc1 — higher, 21.7%
- c1ccc(COc2ccccc2CNCc2cccnc2)cc1 — lower, -4.27%
- O=C1CCN(Cc2cccnc2)CCN1Cc1c(F)cc(F)cc1F — lower, 10.8%

With `CCN(CC)CC(=O)Nc1c2c(nc3ccccc13)N(c1cccc(C)c1)CC2` the inhibition was 65.6% (active).
`CC(C)(C)NCC(=O)Nc1c2c(nc3ccccc13)N(Cc1ccccc1)CC2` was tested, and the inhibition was 63.8% (active).
With `CC(NCCCN1CCOCC1)C(=O)Nc1ccccc1` (stereo unspecified) the inhibition was 77.6% (active).
With `COc1ccc(C(=O)COC(=O)CNS(=O)(=O)/C=C/c2ccc(C)cc2)cc1OC` the inhibition was 74.8% (active).
In the case of `CCCS(=O)(=O)N1CCN(Cc2ccccc2Br)CC1`, the inhibition is reported as 58.2% (active).
For `CS(=O)(=O)N1CCN(Cc2cccc(Cl)c2)CC1`, the inhibition was 70.2% (active).
`CCCS(=O)(=O)N1CCN(Cc2cccc(Cl)c2)CC1` was tested, and the inhibition was 54.8% (active).
`O=S(=O)(c1ccc(F)cc1)N1CCN(Cc2ccccc2C(F)(F)F)CC1` was tested, and the inhibition was 59.6% (active).
With `O=[N+]([O-])c1ccccc1CN1CCN(Cc2cccnc2)CC1` the inhibition was 61.9% (active).
With `O=[N+]([O-])c1ccccc1CN1CCN(Cc2ccccc2C(F)(F)F)CC1` the inhibition was 67.3% (active).
In the case of `C/C(=N\Nc1ccc(Cl)nn1)c1ccccc1O`, the inhibition is reported as 61.1% (active).
With `Oc1cccc(/C=N/Nc2ccc(Cl)nn2)c1O` the inhibition was 89.8% (active).
In the case of `COc1ccccc1NC1=C/C(=N/S(=O)(=O)c2ccc(F)cc2)c2ccccc2C1=O`, the inhibition is reported as 67.4% (active).
`CCOc1ccccc1N1CCN(Cc2cc(OC)c(O)c([N+](=O)[O-])c2)CC1` was tested, and the inhibition was 55.2% (active).
For `COc1cccc(CN2CCN(C(=O)c3ccccc3F)CC2)c1`, the inhibition was 56.7% (active).
For `COc1cc(CN2CCN(Cc3cccnc3)CC2)cc(OC)c1OC`, the inhibition was 80.7% (active).
`CCOc1cc(CN2CCN(Cc3ccccn3)CC2)ccc1OC` was tested, and the inhibition was 62.3% (active).
For `CCCS(=O)(=O)N1CCN(Cc2ccc(OC)c(OCc3ccccc3)c2)CC1`, the inhibition was 52.7% (active).
With `COc1cccc(OC)c1C(=O)N1CCN(Cc2ccccc2F)CC1` the inhibition was 55.7% (active).
In the case of `Brc1cccc(CN2CCN(Cc3cccnc3)CC2)c1`, the inhibition is reported as 77.7% (active).
In the case of `COc1ccc(CN2CCN(Cc3cccnc3)CC2)cc1OCc1ccccc1`, the inhibition is reported as 75.8% (active).
